Drawing on PubChem BioAssay (EPA / NIEHS), this text covers outcome and AC50 for 7 molecules.

Structures are written as SMILES. Active and inactive are the calls of the source. How the source made its calls: active means hit-call score of the fitted dose curve at least 0.9, where 1 is the maximum; inactive means score below 0.9.

Test [1] is described as follows: ATG_ISRE_CIS: Attagene CIS-FACTORIAL HepG2 Assay for human Interferon Regulatory Factor 1 (IRF1) binding to an Interferon-Stimulated Response Element (ISRE) (AID 2282948). The settings on record: HepG2 ISRE cis-reporter (Attagene), mRNA transcription readout; actives raise or lower the signal. The method, boiled down: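 Cell-based cis-reporter assay; HepG2; 24 h exposure; reporter mRNA by RT-PCR plus capillary electrophoresis fluorescence; activity in either direction scored relative to DMSO.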

A short description of test [2]: ATG_M_32_CIS: Attagene CIS-FACTORIAL HepG2 Assay for M32 Transcription Factor (Internal Marker) (AID 2282949).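 Further: background control marker of the multiplexed CIS panel rather than a real target.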 The settings on record: HepG2 Attagene cis-factorial M32 reporter, mRNA; actives raise or lower the signal. The gist of the method:
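Internal background marker read-out: RT-PCR/capillary electrophoresis fluorescence of reporter transcripts from transiently transfected HepG2 cells after 24 h chemical exposure. Activity fitted bidirectionally relative to DMSO negative control.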

The nature of test [3]: ATG_M_06_CIS: Attagene CIS-FACTORIAL HepG2 Assay for M06 Transcription Factor (Internal Marker) (AID 2282950). Conditions: HepG2 Attagene CIS-FACTORIAL M06 internal marker reporter; actives raise or lower the signal. The method, boiled down:
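Internal background marker within multiplexed cis-reporter HepG2 system. Cells transiently transfected, dosed 24 h; reporter mRNA measured by RT-PCR, HpaI digestion and capillary electrophoresis. Bidirectional fit relative to DMSO.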

For test [4], the target named is Hypoxia-inducible factor 1-alpha (Homo sapiens) (UniProt Q16665). Briefly: ATG_HIF1a_CIS: Attagene CIS-FACTORIAL HepG2 Assay for human Hypoxia Inducible Factor 1 (HIF1A) (AID 2282951). Conditions: HepG2 Attagene cis-factorial HIF1a reporter transcription; actives raise or lower the signal. The method, boiled down: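 RT-PCR/capillary electrophoresis fluorescence readout of reporter transcripts from endogenous-TF-driven cis elements in transfected HepG2 cells, 24 h exposure; activity fitted in both directions against DMSO controls.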
Sequence of Hypoxia-inducible factor 1-alpha (Homo sapiens) (Q16665 whole entry, looked up): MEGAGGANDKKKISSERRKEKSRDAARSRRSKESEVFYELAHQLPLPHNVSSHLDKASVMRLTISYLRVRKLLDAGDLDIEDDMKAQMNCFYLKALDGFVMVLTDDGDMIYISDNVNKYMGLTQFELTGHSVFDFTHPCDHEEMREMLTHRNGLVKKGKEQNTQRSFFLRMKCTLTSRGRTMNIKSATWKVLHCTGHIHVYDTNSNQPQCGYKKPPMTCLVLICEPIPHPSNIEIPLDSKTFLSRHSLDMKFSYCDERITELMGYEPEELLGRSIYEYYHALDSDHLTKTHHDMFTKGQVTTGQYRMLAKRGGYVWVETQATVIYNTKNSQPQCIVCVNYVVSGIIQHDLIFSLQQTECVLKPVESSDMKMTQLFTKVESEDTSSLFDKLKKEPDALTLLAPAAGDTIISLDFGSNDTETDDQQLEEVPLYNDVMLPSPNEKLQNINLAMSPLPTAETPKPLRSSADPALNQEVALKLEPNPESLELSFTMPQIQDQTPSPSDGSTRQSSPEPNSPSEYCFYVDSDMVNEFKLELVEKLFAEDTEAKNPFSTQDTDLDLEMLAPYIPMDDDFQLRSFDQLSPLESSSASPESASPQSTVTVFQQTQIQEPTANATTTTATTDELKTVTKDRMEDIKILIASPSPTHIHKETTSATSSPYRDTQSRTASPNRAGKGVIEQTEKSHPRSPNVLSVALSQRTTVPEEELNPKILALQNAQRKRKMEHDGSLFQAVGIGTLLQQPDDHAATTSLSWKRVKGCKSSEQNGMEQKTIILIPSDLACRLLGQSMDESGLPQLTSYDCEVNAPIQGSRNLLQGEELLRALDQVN

Test [5] has as its target Hepatocyte nuclear factor 6 (Homo sapiens) (UniProt Q9UBC0). Briefly: ATG_HNF6_CIS: Attagene CIS-FACTORIAL HepG2 Assay for human Hepatocyte Nuclear Factor 6 (HNF6) (AID 2282952). The settings on record: HepG2 Attagene cis-factorial HNF6 reporter transcription; actives raise or lower the signal. The method, boiled down:
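Multiplexed mRNA reporter assay in transfected HepG2; 24 h dosing; RT-PCR plus capillary electrophoresis fluorescence; DMSO-referenced bidirectional curve fitting.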

For test [6], the target named is Heat shock factor protein 1 (Homo sapiens) (UniProt Q00613). Briefly: ATG_HSE_CIS: Attagene CIS-FACTORIAL HepG2 Assay for human Heat Shock Transcription Factor 1 (HSE) (AID 2282953). The settings on record: HepG2 HSE cis-reporter, Attagene RNA transcription; actives raise or lower the signal. The gist of the method: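 HepG2 cells transfected with cis-promoter reporter units sensing endogenous transcription factor activity; reporter mRNA quantified 24 h post-dose by RT-PCR and capillary electrophoresis of 6-FAM-labelled products. Bidirectional fitting against DMSO.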
Sequence of Heat shock factor protein 1 (Homo sapiens) (Q00613 whole entry, looked up): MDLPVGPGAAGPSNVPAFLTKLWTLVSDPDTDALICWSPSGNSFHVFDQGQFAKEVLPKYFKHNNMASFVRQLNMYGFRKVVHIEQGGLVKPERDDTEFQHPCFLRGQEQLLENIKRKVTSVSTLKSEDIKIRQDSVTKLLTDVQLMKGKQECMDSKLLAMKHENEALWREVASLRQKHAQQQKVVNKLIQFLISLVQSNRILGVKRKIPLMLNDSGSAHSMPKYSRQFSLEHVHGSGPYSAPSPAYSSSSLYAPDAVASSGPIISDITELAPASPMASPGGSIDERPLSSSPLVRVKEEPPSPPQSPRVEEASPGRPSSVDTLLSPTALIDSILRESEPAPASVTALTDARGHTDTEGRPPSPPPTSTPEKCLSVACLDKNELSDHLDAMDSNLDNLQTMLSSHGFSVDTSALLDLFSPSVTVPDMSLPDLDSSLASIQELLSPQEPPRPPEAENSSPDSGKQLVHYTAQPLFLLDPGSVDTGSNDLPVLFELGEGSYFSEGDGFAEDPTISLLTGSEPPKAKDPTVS

Test [7] can be described thus: ATG_MRE_CIS: Attagene CIS-FACTORIAL HepG2 Assay for human Metal Responsive Element (MRE) (AID 2282954). Conditions: HepG2 MRE cis-reporter transcription, Attagene multiplex; actives raise or lower the signal. The method, boiled down: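 Fluorescent reporter fragments separated by capillary electrophoresis give mRNA induction for the MRE unit after 24 h treatment of transfected HepG2 cells. Endogenous transcription-factor activity is read; DMSO serves as negative control and baseline.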

Test [8] can be described thus: ATG_PBREM_CIS: Attagene CIS-FACTORIAL HepG2 Assay for human Phenobarbital-responsive Enhancer Module (PBREM) (AID 2282955). Conditions: HepG2 PBREM cis-reporter, Attagene multiplexed transcription; actives raise or lower the signal. The method, boiled down:
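Reporter mRNA read by RT-PCR, 6-FAM primer extension, HpaI digestion and capillary electrophoresis. Transfected HepG2 cells, 24 h compound exposure. Gain or loss of signal fitted bidirectionally relative to DMSO baseline.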

The target in test [9] is Paired box protein Pax-6 (Homo sapiens) (UniProt P26367). Kind of test: ATG_Pax6_CIS: Attagene CIS-FACTORIAL HepG2 Assay for human Paired Box 6 (PAX6) (AID 2282956). The settings on record: HepG2 CIS-FACTORIAL PAX6 reporter transcription, RNA readout; actives raise or lower the signal. The method, boiled down:
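Multiplexed cis-reporter HepG2 system; 24 h treatment; reporter mRNA read by RT-PCR/CE fluorescence; bidirectional fit vs DMSO.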

Test [10] can be described thus: ATG_PXRE_CIS: Attagene CIS-FACTORIAL HepG2 Assay for human Pregnane X Receptor Element (PXRE) (AID 2282957). Conditions: HepG2 Attagene CIS-FACTORIAL PXRE reporter, mRNA; actives raise or lower the signal. The method, boiled down: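 Cells: HepG2, transiently transfected reporter units under cis promoter control. Exposure: 24 h. Detection: reporter mRNA via RT-PCR/CE fluorescence; bidirectional fitting, DMSO-referenced.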

Test [11] in a line: ATG_PPRE_CIS: Attagene CIS-FACTORIAL HepG2 Assay for human Peroxisome Proliferator-activated Response Element (PPRE) (AID 2282958). The settings on record: HepG2 PPRE cis-element reporter, Attagene transcription factor profiling; actives raise or lower the signal. The method, boiled down: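 Read-out: fluorescent reporter mRNA fragments resolved by capillary electrophoresis after RT-PCR. HepG2 cells carried transiently transfected PPRE-driven cis reporter constructs and were dosed for 24 h; gain or loss of signal fitted relative to DMSO.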

Test [12] in a line: ATG_RORE_CIS: Attagene CIS-FACTORIAL HepG2 Assay for human RAR-related Orphan Receptor Element (RORE) (AID 2282959). Conditions: HepG2 Attagene cis-factorial RORE reporter, mRNA; actives raise or lower the signal. The method, boiled down: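 Readout: fluorescent reporter mRNA by RT-PCR plus capillary electrophoresis, 24 h after dosing transfected HepG2 cells. Endogenous transcription factor activity on a cis promoter element is measured. Gain or loss of signal fitted against DMSO.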

Test [13] in a line: ATG_Sox_CIS: Attagene CIS-FACTORIAL HepG2 Assay for human SRY-box transcription factor (SOX) (AID 2282960). Conditions: HepG2 Attagene cis-factorial SOX reporter, mRNA; actives raise or lower the signal. The method, boiled down:
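Read-out: fluorescent RT-PCR products of SOX1-linked reporter transcripts resolved by capillary electrophoresis, fitted bidirectionally against DMSO. Transiently transfected HepG2 cells, 24 h after chemical exposure, endogenous transcription factor activity.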

The target of test [14] is Transcription factor Sp1 (Homo sapiens) (UniProt P08047). Kind of test: ATG_Sp1_CIS: Attagene CIS-FACTORIAL HepG2 Assay for human Specificity Protein 1 (Sp1) (AID 2282961). The settings on record: HepG2 Sp1 cis-reporter transcription, actives raise or lower the signal. The method, boiled down: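 Read-out: fluorescence of 6-FAM-labeled, HpaI-digested RT-PCR products separated by capillary electrophoresis. HepG2 cells carried transfected cis-element reporter units and were exposed to chemicals for 24 h; gain or loss of signal fitted relative to DMSO.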
Sequence of Transcription factor Sp1 (Homo sapiens) (P08047 whole entry, looked up): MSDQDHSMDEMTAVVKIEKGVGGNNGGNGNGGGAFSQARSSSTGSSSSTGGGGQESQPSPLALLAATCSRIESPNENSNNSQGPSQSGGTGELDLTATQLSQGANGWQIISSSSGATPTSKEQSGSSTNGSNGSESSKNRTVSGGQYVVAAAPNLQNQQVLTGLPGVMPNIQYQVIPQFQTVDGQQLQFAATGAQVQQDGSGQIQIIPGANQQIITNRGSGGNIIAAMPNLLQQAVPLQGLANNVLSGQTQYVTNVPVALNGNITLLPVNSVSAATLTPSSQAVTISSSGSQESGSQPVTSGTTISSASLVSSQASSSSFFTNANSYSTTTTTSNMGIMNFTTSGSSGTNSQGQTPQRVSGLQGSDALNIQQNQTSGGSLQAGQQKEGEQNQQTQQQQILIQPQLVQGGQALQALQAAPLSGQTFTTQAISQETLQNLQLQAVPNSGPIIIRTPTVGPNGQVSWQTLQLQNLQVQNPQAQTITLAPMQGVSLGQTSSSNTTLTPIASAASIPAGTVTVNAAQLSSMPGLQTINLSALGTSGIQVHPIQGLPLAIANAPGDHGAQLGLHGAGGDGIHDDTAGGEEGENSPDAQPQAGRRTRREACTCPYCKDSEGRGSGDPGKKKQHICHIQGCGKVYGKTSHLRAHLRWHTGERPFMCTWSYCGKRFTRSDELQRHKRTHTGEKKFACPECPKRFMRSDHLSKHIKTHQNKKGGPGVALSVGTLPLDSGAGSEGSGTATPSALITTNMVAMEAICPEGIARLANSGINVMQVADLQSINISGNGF

The nature of test [15]: ATG_SREBP_CIS: Attagene CIS-FACTORIAL HepG2 Assay for human Sterol Regulatory Element Binding (SREBP) (AID 2282962). Conditions: HepG2 Attagene cis-factorial SREBP reporter, mRNA; actives raise or lower the signal. The method, boiled down: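 mRNA induction of transfected cis-promoter reporters in HepG2 cells, 24 h post-dose. Detection: RT-PCR with 6-FAM-labelled products, HpaI digest, capillary electrophoresis. DMSO served as negative control and baseline.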

The target in test [16] is Signal transducer and activator of transcription 3 (Homo sapiens) (UniProt P40763). Kind of test: ATG_STAT3_CIS: Attagene CIS-FACTORIAL HepG2 Assay for human Signal Transducer and Activator of Transcription 3 (STAT3) (AID 2282963). The settings on record: HepG2, Attagene cis-factorial STAT3 reporter transcription; actives raise or lower the signal. The method, boiled down: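 Values derive from bidirectional fits relative to DMSO of reporter mRNA levels, measured by RT-PCR with capillary electrophoresis, in HepG2 cells carrying transiently transfected cis-regulated reporter units and exposed 24 h.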
Sequence of Signal transducer and activator of transcription 3 (Homo sapiens) (P40763 whole entry, looked up): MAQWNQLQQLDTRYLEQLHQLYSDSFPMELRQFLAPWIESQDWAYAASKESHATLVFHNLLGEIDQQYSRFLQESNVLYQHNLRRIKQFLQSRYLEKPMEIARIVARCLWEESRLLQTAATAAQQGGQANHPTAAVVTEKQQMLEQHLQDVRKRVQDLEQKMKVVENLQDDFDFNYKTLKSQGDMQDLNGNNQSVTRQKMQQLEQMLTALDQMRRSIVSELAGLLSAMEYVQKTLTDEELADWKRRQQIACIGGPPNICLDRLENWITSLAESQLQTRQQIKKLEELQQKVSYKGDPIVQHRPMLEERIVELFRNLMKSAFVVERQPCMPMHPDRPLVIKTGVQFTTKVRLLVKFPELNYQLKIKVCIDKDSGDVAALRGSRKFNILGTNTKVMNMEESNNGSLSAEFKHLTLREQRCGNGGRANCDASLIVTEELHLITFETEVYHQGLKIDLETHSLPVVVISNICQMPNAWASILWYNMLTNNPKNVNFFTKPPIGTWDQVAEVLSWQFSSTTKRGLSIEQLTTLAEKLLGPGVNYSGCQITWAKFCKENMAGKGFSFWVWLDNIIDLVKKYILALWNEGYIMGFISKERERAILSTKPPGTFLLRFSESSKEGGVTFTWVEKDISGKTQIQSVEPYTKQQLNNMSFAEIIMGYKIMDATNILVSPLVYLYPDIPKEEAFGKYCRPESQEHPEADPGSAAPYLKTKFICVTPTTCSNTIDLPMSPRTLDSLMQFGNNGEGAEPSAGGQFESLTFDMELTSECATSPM

A short description of test [17]: ATG_TA_CIS: Attagene CIS-FACTORIAL HepG2 Assay for human TA Basal Promoter (AID 2282964). The settings on record: HepG2 Attagene CIS-factorial TA basal promoter reporter; actives raise or lower the signal. The method, boiled down: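 HepG2 cells transiently transfected with multiple reporter units under cis promoter elements, reporting endogenous transcription factor activity; this endpoint tracks the TA basal promoter as background control. Reporter mRNA after 24 h dosing measured by RT-PCR/capillary electrophoresis; bidirectional fits versus DMSO.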

Test [18] is described as follows: ATG_TCF_b_cat_CIS: Attagene CIS-FACTORIAL HepG2 Assay for human T-Cell-Factor with beta-catenin (TCF/b-cat) (AID 2282965). Conditions: HepG2 TCF/beta-catenin cis-reporter transcription, actives raise or lower the signal. The gist of the method: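 HepG2, transient MRTU transfection, cis-element-driven reporters (endogenous TFs). 24 h compound exposure. Readout: reporter mRNA by RT-PCR + 6-FAM primer extension, HpaI digest, capillary electrophoresis. Gain/loss fit vs DMSO baseline.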

Test [19] is described as follows: ATG_GRE_CIS: Attagene CIS-FACTORIAL HepG2 Assay for human Glucocorticoid Response Elements (GRE) (AID 2282947). The settings on record: HepG2 GRE cis-reporter, Attagene multiplex mRNA; actives raise or lower the signal. The gist of the method: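 Endogenous transcription factor activity is read through cis-element reporter constructs transiently transfected into HepG2 cells. After 24 h treatment, labelled RT-PCR products are resolved by capillary electrophoresis; DMSO sets baseline for bidirectional curve fitting.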

Sequence of Paired box protein Pax-6 (Homo sapiens) (P26367 whole entry, looked up): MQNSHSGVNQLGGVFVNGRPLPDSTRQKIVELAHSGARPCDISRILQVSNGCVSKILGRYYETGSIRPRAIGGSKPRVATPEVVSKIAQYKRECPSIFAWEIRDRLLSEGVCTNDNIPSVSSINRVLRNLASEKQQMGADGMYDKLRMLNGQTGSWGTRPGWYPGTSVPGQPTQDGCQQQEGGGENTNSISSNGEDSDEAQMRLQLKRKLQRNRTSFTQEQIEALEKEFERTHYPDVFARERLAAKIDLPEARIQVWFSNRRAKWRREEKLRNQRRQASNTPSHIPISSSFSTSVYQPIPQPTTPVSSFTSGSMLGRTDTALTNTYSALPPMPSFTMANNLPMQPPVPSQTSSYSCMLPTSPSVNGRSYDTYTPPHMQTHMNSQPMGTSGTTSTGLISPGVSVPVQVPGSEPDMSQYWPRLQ
Sequence of Hepatocyte nuclear factor 6 (Homo sapiens) (Q9UBC0 whole entry, looked up): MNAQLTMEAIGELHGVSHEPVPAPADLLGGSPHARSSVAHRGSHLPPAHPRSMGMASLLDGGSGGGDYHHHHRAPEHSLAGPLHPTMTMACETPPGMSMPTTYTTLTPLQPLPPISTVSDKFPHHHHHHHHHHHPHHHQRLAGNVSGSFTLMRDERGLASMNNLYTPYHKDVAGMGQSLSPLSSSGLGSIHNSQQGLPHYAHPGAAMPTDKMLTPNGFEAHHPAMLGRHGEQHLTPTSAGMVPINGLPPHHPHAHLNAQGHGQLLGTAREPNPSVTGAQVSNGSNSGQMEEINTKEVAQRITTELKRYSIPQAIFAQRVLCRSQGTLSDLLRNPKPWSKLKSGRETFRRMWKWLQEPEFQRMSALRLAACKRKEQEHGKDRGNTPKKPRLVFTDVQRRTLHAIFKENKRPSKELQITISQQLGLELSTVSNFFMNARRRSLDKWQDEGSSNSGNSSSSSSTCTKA

By AC50 is commonly meant the midpoint of the concentration-response curve, whichever way the signal moves. Consider `CSc1nc(NC2CC2)nc(NC(C)(C)C)n1`, for which the result in [1], in [2], in [3], in test [4], in test [5] and in test [6] was inactive. Also, the result in [8], in [9], in [12], in [13], in test [14] and in test [15] was inactive. Also, the result in test [16] was inactive. Besides, the AC50 in test [7] is 65.7 µM (active); in test [10], 0.911 µM (active); in test [11], 100 µM (active).

For the molecule `O=S(=O)(O)NC1CCCCC1`, the result in [1], in [2], in [3], in [4], in [5] and in [6] was inactive. Further, the outcome in test [7], in test [8], in test [10], in test [13], in [15] and in test [16] was inactive. Further, the result in test [17] and in [18] was inactive.

Regarding `CCCCCCCCCCCCCCCC(=O)OC[C@H](O)[C@H]1OC(=O)C(O)=C1O`, the call in [1], in [2], in test [3], in [5], in test [7] and in test [9] was inactive. Further, the molecule was classed as inactive in test [12] and in test [17]. In addition, the AC50 in [4] was 131 µM (active); in [6] it was 24.1 µM (active); in test [8], 71.7 µM (active); in [10], 38.2 µM (active); in [13], 150 µM (active); in test [15] it was 100 µM (active). Further, the AC50 in test [18] is 168 µM (active).

As to `Cc1ccc(C(=O)c2cc(O)c(O)c([N+](=O)[O-])c2)cc1`, the molecule was called inactive in test [19], in [2], in [3], in test [5], in test [6] and in test [8]. Also, the molecule was called inactive in [9], in [12], in test [13], in test [14], in test [15] and in [17]. For the same molecule, the outcome in test [18] was inactive. The half-maximal activity concentration (AC50) in test [4] is 27.4 µM (active); in [7], 130 µM (active); in test [10] it was 27.5 µM (active); in [11], 21.8 µM (active).

On to `CCC(=O)OCc1ccccc1`, for which the outcome in test [19], in [2], in [3], in test [5], in test [6] and in test [7] was inactive. The molecule was called inactive in test [10], in test [11], in test [12], in test [13], in test [14] and in test [15]. The result in test [16], in test [17] and in test [18] was inactive.

Regarding `CCCC(=O)OCCC(C)CCC=C(C)C` (configuration not stated), the outcome in test [1], in test [2], in [3], in test [4], in test [6] and in test [7] was inactive. Besides, the outcome in test [8], in test [9], in [11], in [12], in test [13] and in test [14] was inactive. Besides, the molecule was called inactive in test [15], in [16], in test [17] and in [18]. Moreover, the AC50 in test [5] is 180 µM (active); in test [10] it was 56.1 µM (active).

For the molecule `CC(C)(C)c1n[nH]c(=S)n(N)c1=O`, the outcome in test [19], in test [2], in test [3], in [4], in test [5] and in test [6] was inactive. The molecule was called inactive in test [7], in test [8], in test [9], in test [12], in [13] and in [14]. For the same molecule, the call in [15], in test [16], in test [17] and in [18] was inactive. For the same molecule, the AC50 in test [10] is 44.2 µM (active).
